“And” between values parts separate entries of the source, which are not always exact repeats. Identical values can stand only once. This is part of a sample that, as a whole, favours compounds with a hit. Of some 83,000 tested, about 20% had one in any assay.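 Single-concentration screen, 48 h exposure, 96-well plates. Endpoint: percent growth. Below 10 = active.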 The source made the active and inactive calls.
The compounds below were run on MDA-MB-435 melanoma (assay: NCI-60 one-dose screen, 48 h (100 = growth as untreated, 0 = no growth, -100 = all killed)). Settings: 10 µM unless noted.

| Structure (SMILES) | growth |
| --- | --- |
| O=C1C=CC(=CC=C2N(Cc3ccc4ccccc4c3)c3ccccc3N2Cc2ccc3ccccc3c2)C=C1 | 12.5% (inactive) and 8.75% (active) |
| O=c1[nH]c2ccccc2cc1COc1ccc(Nc2nccc(-c3ccc(Cl)cc3)n2)cc1 | 102% (inactive) |
| CC1=C(C(=O)Nc2ccccc2)C(c2ccc3ccccc3c2)n2c(nc3ccccc32)N1 (stereo not given) | 53.9% (inactive) |
| O=C1CC(c2ccc(I)cc2)OC2C=Cc3ccccc3C12 (stereo not given) | 97.4% (inactive) |
| COc1ccc(C(=O)/C=C/c2ccc3c(c2)OCCO3)cc1S(N)(=O)=O | 87.8% (inactive) |
| O=C(Cn1c(-c2ccccc2)nc2ccccc21)N=Nc1c(O)[nH]c2ccc(Br)cc12 | -32.3% (active) |
| Cn1cc(-c2cc3nc(-c4cn(C)c5ncc(Br)cc45)cc(N)n3n2)c2cc(F)ccc21 | 39.8% (inactive) |
| O=C1Nc2ccccc2/C1=C/C(=O)c1cc2ccccc2oc1=O | 110% (inactive) |
| CCC(=O)c1c2c(c3ccc4c5ccccc5ccc4n13)C(=O)c1ccccc1C2=O | -89.8% (active) |
| COc1ccc(C(=O)NNC(=O)CSc2nc3sc4c(c3c(=O)n2-c2ccc(Cl)cc2)CCCC4)cc1 | 93.4% (inactive) |
| Cc1nc2sccn2c1-c1nnc(SCC(C)C)o1 | 102% (inactive) |
| COc1ccc([C@H]2C(C(=O)c3ccc(Cl)cc3)C3(N[C@@H]2c2ccccc2)C(=O)Nc2ccccc23)cc1 (stereo not given in full) | 23.4% (inactive) |
| CN(C)CCCNC(=S)Nc1ccc(/C=C/c2ccc(Cl)cc2)cc1 | -90.6% (active) |
| COc1ccc2[nH]c(=O)c(CSc3ccccc3Nc3nccc(-c4ccc(Cl)cc4)n3)cc2c1 | 28.3% (inactive) |
| CCN(C(=O)CN1C(=O)/C(=C/c2ccco2)SC1=S)C1CCS(=O)(=O)C1 (stereo not given) | 92.2% (inactive) |
| CC[C@@]12CC(C(=O)OC)=C3Nc4cc5c(cc4[C@@]34CCN(C[C@H]3O[C@H]31)[C@@H]24)[C@@H]1[C@H](O5)[C@@H](O)[C@@]2(CC)CC(C(=O)OC)=C3Nc4cc(O)ccc4[C@@]34CCN1[C@@H]24 | -54.3% (active) |
| CN(C)CCCc1ccc(Nc2cnn(C)c(=O)c2Cl)cc1 | 97.8% (inactive) |

The compounds below were run on SW-620 colon in the same assay as above. Settings: 10 µM unless noted.

| Structure (SMILES) | growth |
| --- | --- |
| O=C(CSc1nnc(-c2ccc(-c3nc4ccccc4[nH]3)cc2)o1)Nc1ccc(Br)cc1 | -47% (active) |
| COc1ccc2c(c1)N=c1c-2cc2c(O)[nH]c(=S)n2c1=O | 47.4% (inactive) |
| CN(C(=O)CN1C(=O)/C(=C/c2ccco2)SC1=S)C1CCS(=O)(=O)C1 (stereo not given) | 99.9% (inactive) |
| CCOc1ccc2[nH]c(=O)c(C(c3nnnn3CC3CCCO3)N3CCN(Cc4ccccc4)CC3)cc2c1 (stereo not given) | 98.8% (inactive) |
| N#CC1=C(c2cccs2)Nc2c(c(-c3ccccc3)nn2-c2ccccc2)C12C(=O)Nc1ccc(Cl)cc12 (stereo not given) | 21.3% (inactive) |
| COc1ccc(-c2nc3ccccc3n2CC(=O)N=Nc2c(O)[nH]c3ccc(OC)cc23)cc1 | 48.6% (inactive) |
| O=C(NC(=S)N1CCN(c2ncnc3c2cnn3-c2ccccc2)CC1)c1ccc(Br)cc1 | 81.7% (inactive) |
| COc1c(B(O)O)cc(F)cc1-c1nc2ccc3[nH]ncc3c2c2c1COCC2 | 34.3% (inactive) |
| CC1=C(C(=O)Nc2ccccc2)C(c2cccc(Cl)c2Cl)n2c(nc3ccccc32)N1 (stereo not given) | 56.5% (inactive) |
| CC(Nc1ncnc2ccc(-c3ccc4oc(N)nc4c3)cc12)c1ccccc1 (stereo not given) | -66.6% (active) |
| CNc1nc2ccccc2n2c(-c3ccc(O)c(O)c3)cnc12 | 24.6% (inactive) |
| COc1cc(/C=C/C(=O)c2cnn(-c3cc(=O)[nH]c4ccc(Br)cc34)c2C)cc(OC)c1OC | -67.4% (active) |
| COc1ccc(/C=C/C(=O)c2ccc(OC)c(S(N)(=O)=O)c2)c(C(F)(F)F)c1 | 7.45% (active) |
| COc1ccc(S(=O)(=O)Nc2ccc(-c3ccc4c(c3)NC(=O)/C4=C\c3ccc[nH]3)cc2)cc1OC | 16.1% (inactive) |
| COC(=O)c1ccc(-c2c(-c3ccccc3)c(F)c3oc(C(=O)OC)c(N)c3c2-c2ccccc2)cc1 | 87.1% (inactive) |
| O=C(COc1ccc(/C=C2/C(=O)Nc3ccc(Cl)cc32)cc1)Nc1ccc(Br)cc1 | 2.56% (active) |
| O=C(CSc1nc2ccccc2c(=O)[nH]1)NNC(=O)c1ccccc1Cl | 104% (inactive) |
| COc1ccc2[nH]cc(-c3cc4nc(-c5cn(C)c6ncccc56)cc(N)n4n3)c2c1 | -53.3% (active) |
| COc1cc2cc(C(=O)N3C[C@@H](CCl)c4c3cc(OC(=O)N(CCC(=O)N3CCN(C)CC3)C3CCCCC3)c3ccccc43)[nH]c2c(OC)c1OC | -55% (active) |

| Structure (SMILES) | growth |
| --- | --- |
| CC[C@]12C=CCN3CC[C@@]4(c5ccc(OC)cc5N(C)[C@H]4[C@@](O)(C(=O)OC)[C@@H]1OC(=O)CCCC[P+](c1ccc(F)cc1)(c1ccc(F)cc1)c1ccc(F)cc1)[C@@H]32 | 36.9% (inactive) |
| O=C(Nc1nc2ccc([N+](=O)[O-])cc2s1)Nc1ccccc1F | 16.6% (inactive) |
| O=C1C=CC(=CC=C2N(Cc3ccc4ccccc4c3)c3ccccc3N2Cc2ccc3ccccc3c2)C=C1 | 29.1% (inactive) and 19.4% (inactive) |
| O=c1[nH]c2ccccc2cc1COc1ccc(Nc2nccc(-c3ccc(Cl)cc3)n2)cc1 | 105% (inactive) |
| CC1=C(C(=O)Nc2ccccc2)C(c2ccc3ccccc3c2)n2c(nc3ccccc32)N1 (stereo not given) | 9.24% (active) |
| O=C1CC(c2ccc(I)cc2)OC2C=Cc3ccccc3C12 (stereo not given) | 103% (inactive) |
| COc1ccc(C(=O)/C=C/c2ccc3c(c2)OCCO3)cc1S(N)(=O)=O | 32.3% (inactive) |
| O=C(Cn1c(-c2ccccc2)nc2ccccc21)N=Nc1c(O)[nH]c2ccc(Br)cc12 | 11.9% (inactive) |
| Cn1cc(-c2cc3nc(-c4cn(C)c5ncc(Br)cc45)cc(N)n3n2)c2cc(F)ccc21 | 26.6% (inactive) |
| O=C1Nc2ccccc2/C1=C/C(=O)c1cc2ccccc2oc1=O | 2.06% (active) |
| CCC(=O)c1c2c(c3ccc4c5ccccc5ccc4n13)C(=O)c1ccccc1C2=O | 88.5% (inactive) |
| COc1ccc(C(=O)NNC(=O)CSc2nc3sc4c(c3c(=O)n2-c2ccc(Cl)cc2)CCCC4)cc1 | 88% (inactive) |
| Cc1nc2sccn2c1-c1nnc(SCC(C)C)o1 | 97.6% (inactive) |
| COc1ccc([C@H]2C(C(=O)c3ccc(Cl)cc3)C3(N[C@@H]2c2ccccc2)C(=O)Nc2ccccc23)cc1 (stereo not given in full) | 34.7% (inactive) |
| CN(C)CCCNC(=S)Nc1ccc(/C=C/c2ccc(Cl)cc2)cc1 | -41.7% (active) |
| COc1ccc2[nH]c(=O)c(CSc3ccccc3Nc3nccc(-c4ccc(Cl)cc4)n3)cc2c1 | 50.3% (inactive) |
| CCN(C(=O)CN1C(=O)/C(=C/c2ccco2)SC1=S)C1CCS(=O)(=O)C1 (stereo not given) | 102% (inactive) |
| CC[C@@]12CC(C(=O)OC)=C3Nc4cc5c(cc4[C@@]34CCN(C[C@H]3O[C@H]31)[C@@H]24)[C@@H]1[C@H](O5)[C@@H](O)[C@@]2(CC)CC(C(=O)OC)=C3Nc4cc(O)ccc4[C@@]34CCN1[C@@H]24 | -71.1% (active) |
| CN(C)CCCc1ccc(Nc2cnn(C)c(=O)c2Cl)cc1 | 109% (inactive) |

Reference: PubChem BioAssay (NCI)
